PubChem BioAssay (EPA / NIEHS)
Active and inactive are the calls of the source. The calls were made as follows: active = hit-call score of the fitted dose curve at least 0.9, where 1 is the maximum; inactive = score below 0.9.

How the values were obtained:
Conditions in all cases: mRNA level, 48 h; actives raise or lower the signal
[1] = read-out: Ezrin (EZR), EZR (gene 7430); assay: LTEA_HepaRG_EZR: Life Technologies and Expression Analysis (LTEA) Assay for Ezrin (EZR) using HepaRG (AID 2283491)
Method in brief: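 Read-out is EZR transcript level by qRT-PCR, normalized to three housekeeping genes and fitted bidirectionally against the DMSO control. Human HepaRG cells received test chemicals for 48 h at eight half-log concentrations up to 100 uM in 0.5% DMSO.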

[2] = read-out: Cytochrome P450 3A7 (Homo sapiens) (UniProt P24462); assay: LTEA_HepaRG_CYP3A7: Life Technologies and Expression Analysis (LTEA) Assay for CYP3A7 using HepaRG (AID 2283492)
Method in brief: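 Differentiated HepaRG cells in serum-free induction medium exposed 48 h in duplicate to 8-point half-log series from 100 uM top in 0.5% DMSO. CYP3A7 mRNA by qRT-PCR, normalized to ACTB/GAPDH/POLR2A, bidirectional fit versus DMSO.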

[3] = read-out: CYP3A5 (gene 1577); assay: LTEA_HepaRG_CYP3A5: Life Technologies and Expression Analysis (LTEA) Assay for CYP3A5 using HepaRG (AID 2283493)
Method in brief: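 HepaRG plated 48 h, switched to serum-free induction medium, chemicals added 48 h (max 100 uM, half-log, 0.5% DMSO). RNA isolated; CYP3A5 by TaqMan qRT-PCR. Gain/loss vs DMSO.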

[4] = read-out: Fatty Acid-Binding Protein 1 (FABP1), FABP1 (gene 2168); assay: LTEA_HepaRG_FABP1: Life Technologies and Expression Analysis (LTEA) Assay for Fatty Acid-Binding Protein 1 (FABP1) using HepaRG (AID 2283494)
Method in brief: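 Differentiated human HepaRG cells exposed 48 h in serum-free induction medium to eight half-log concentrations up to 100 uM (0.5% DMSO), duplicate. FABP1 mRNA by qRT-PCR, normalised to ACTB, GAPDH, POLR2A; bidirectional fitting against DMSO.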

[5] = read-out: Cytochrome P450 4A22 (Homo sapiens) (UniProt Q5TCH4); assay: LTEA_HepaRG_CYP4A22: Life Technologies and Expression Analysis (LTEA) Assay for Cytochrome P450 4A22 (CYP4A22) using HepaRG (AID 2283495)
Method in brief: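 Differentiated HepaRG cells in serum-free induction medium exposed 48 h in duplicate to eight half-log concentrations up to 100 uM in 0.5% DMSO. CYP4A22 mRNA quantified by TaqMan qRT-PCR, normalized to ACTB, GAPDH and POLR2A; bidirectional fit versus DMSO.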

[6] = read-out: Cytochrome P450 7A1 (Homo sapiens) (UniProt P22680); assay: LTEA_HepaRG_CYP7A1: Life Technologies and Expression Analysis (LTEA) Assay for Cytochrome P450 7A1 (CYP7A1) using HepaRG (AID 2283496)
Method in brief: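 HepaRG cells plated 48 h, then switched to serum-free induction medium and exposed in duplicate for 48 h to 8-point half-log series from 100 uM in 0.5% DMSO. CYP7A1 mRNA by qRT-PCR (TaqMan), normalized to ACTB/GAPDH/POLR2A; bidirectional fit versus DMSO.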

[7] = read-out: Glutathione S-Transferase (GSTA2), GSTA2 (gene 2939); assay: LTEA_HepaRG_GSTA2: Life Technologies and Expression Analysis (LTEA) Assay for Glutathione S-Transferase (GSTA2) using HepaRG (AID 2283497)
Method in brief: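 Differentiated human HepaRG cells were exposed in duplicate for 48 h in serum-free induction medium, 8 points from 100 uM top in half-log steps, 0.5% DMSO. GSTA2 mRNA was measured by TaqMan qRT-PCR, normalized to ACTB, GAPDH and POLR2A; bidirectional fit versus DMSO.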

[8] = read-out: growth arrest and DNA damage 45 (GADD45G), GADD45G (gene 10912); assay: LTEA_HepaRG_GADD45G: Life Technologies and Expression Analysis (LTEA) Assay for growth arrest and DNA damage 45 (GADD45G) using HepaRG (AID 2283499)
Method in brief: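 Differentiated human HepaRG cells, 48 h post-plating, exposed 48 h in serum-free induction medium to 8 half-log concentrations (top 100 uM, 0.5% DMSO) in duplicate. GADD45G mRNA measured by Fluidigm TaqMan qRT-PCR, normalized to ACTB, GAPDH, POLR2A; bidirectional fit versus DMSO.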

[9] = read-out: Glutathione S-transferase M3 (GSTM3), GSTM3 (gene 2947); assay: LTEA_HepaRG_GSTM3: Life Technologies and Expression Analysis (LTEA) Assay for Glutathione S-transferase M3 (GSTM3) using HepaRG (AID 2283501)
Method in brief: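 Differentiated human HepaRG cells were exposed in duplicate for 48 h in serum-free induction medium, 8 points from 100 uM top in half-log steps, 0.5% DMSO. GSTM3 mRNA was measured by TaqMan qRT-PCR, normalized to ACTB, GAPDH and POLR2A; bidirectional fit versus DMSO.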

[10] = read-out: Heat shock 70 kDa protein 1 (HSPA1A), gene 3303; assay: LTEA_HepaRG_HSPA1A: Life Technologies and Expression Analysis (LTEA) Assay for Heat shock 70 kDa protein 1 (HSPA1A) using HepaRG (AID 2283502)
Method in brief: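 Readout is HSPA1A transcript level by microfluidic qRT-PCR, normalized to three housekeeping genes and analysed for gain or loss of signal relative to 0.5% DMSO. Human HepaRG cultures received test chemicals for 48 h at up to 100 uM.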

[11] = read-out: Hypoxia-inducible factor 1-alpha (Homo sapiens) (UniProt Q16665); assay: LTEA_HepaRG_HIF1A: Life Technologies and Expression Analysis (LTEA) Assay for Hypoxia-inducible factor 1 (HIF1A) Trancription factor using HepaRG (AID 2283503)
Method in brief: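 Differentiated HepaRG cells in serum-free induction medium exposed 48 h, in duplicate, to 8-point half-log series from 100 uM in 0.5% DMSO. HIF1A mRNA measured by TaqMan qRT-PCR, normalized to ACTB/GAPDH/POLR2A, fitted bidirectionally versus DMSO.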

[12] = read-out: 3-Hydroxy-3-Methylglutaryl-CoA Synthase 2 (HMGCS2), HMGCS2 (gene 3158); assay: LTEA_HepaRG_HMGCS2: Life Technologies and Expression Analysis (LTEA) Assay for 3-Hydroxy-3-Methylglutaryl-CoA Synthase 2 (HMGCS2) using HepaRG (AID 2283504)
Method in brief: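 Human HepaRG cells in serum-free induction medium were exposed in duplicate for 48 h to 8-point half-log series from 100 uM top in 0.5% DMSO. HMGCS2 mRNA measured by TaqMan qRT-PCR, normalised to ACTB, GAPDH, POLR2A; bidirectional fit versus DMSO.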

[13] = read-out: HGF (gene 3082); assay: LTEA_HepaRG_HGF: Life Technologies and Expression Analysis (LTEA) Assay for Hepatocyte Growth Facto (HGF) using HepaRG (AID 2283505)
Method in brief: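 Differentiated HepaRG cells in serum-free induction medium exposed 48 h in duplicate, 8 half-log concentrations from 100 uM in 0.5% DMSO. HGF mRNA by qRT-PCR, normalised to ACTB, GAPDH, POLR2A; bidirectional fitting.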

[14] = read-out: Insulin Like Growth Factor 1 (IGF1), IGF1 (gene 3479); assay: LTEA_HepaRG_IGF1: Life Technologies and Expression Analysis (LTEA) Assay for Insulin Like Growth Factor 1 (IGF1) using HepaRG (AID 2283506)
Method in brief: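 HepaRG, plated 48 h, then switched to serum-free induction media; test chemical 8-pt half-log from 100 uM (0.5% DMSO), duplicate, 48 h. Lysis in RLT, TaqMan qRT-PCR, norm. ACTB/GAPDH/POLR2A. Bidirectional fit vs DMSO.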

[15] = read-out: Intercellular Adhesion Molecule 1 (ICAM1), ICAM1 (gene 3383); assay: LTEA_HepaRG_ICAM1: Life Technologies and Expression Analysis (LTEA) Assay for Intercellular Adhesion Molecule 1 (ICAM1) using HepaRG (AID 2283507)
Method in brief: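 Differentiated human HepaRG cells in serum-free induction medium exposed 48 h in duplicate to 8 half-log concentrations (top 100 uM, 0.5% DMSO). ICAM1 mRNA quantified by TaqMan qRT-PCR, normalized to ACTB, GAPDH and POLR2A; bidirectional fitting versus DMSO.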

[16] = read-out: Insulin-like growth factor-binding protein 1 (IGFBP1), IGFBP1 (gene 3484); assay: LTEA_HepaRG_IGFBP1: Life Technologies and Expression Analysis (LTEA) Assay for Insulin-like growth factor-binding protein 1 (IGFBP1) using HepaRG (AID 2283508)
Method in brief: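 HepaRG cells, plated 48 h then switched to serum-free induction medium, exposed in duplicate for 48 h to 8-point half-log series from 100 uM in 0.5% DMSO. mRNA measured by qRT-PCR, normalized to ACTB/GAPDH/POLR2A; bidirectional fit versus DMSO.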

[17] = read-out: Interleukin 6 (IL6), IL6 (gene 3569); assay: LTEA_HepaRG_IL6: Life Technologies and Expression Analysis (LTEA) Assay for Interleukin 6 (IL6) using HepaRG (AID 2283509)
Method in brief: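 HepaRG cells exposed in duplicate for 48 h to eight half-log concentrations, top 100 uM, in 0.5% DMSO serum-free induction medium. mRNA measured by qRT-PCR, normalized to ACTB, GAPDH and POLR2A. Bidirectional fit versus DMSO.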

[18] = read-out: Interleukin 6 Receptor (IL6R), IL6R (gene 3570); assay: LTEA_HepaRG_IL6R: Life Technologies and Expression Analysis (LTEA) Assay for Interleukin 6 Receptor (IL6R) using HepaRG (AID 2283510)
Method in brief: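 Readout is IL6R transcript level by TaqMan qRT-PCR, normalized to three housekeeping genes and fitted bidirectionally against 0.5% DMSO controls. Human HepaRG cells received chemicals for 48 h in serum-free induction medium, highest concentration 100 uM.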

[19] = read-out: Glutamate-cysteine ligase catalytic (GCLC), GCLC (gene 2729); assay: LTEA_HepaRG_GCLC: Life Technologies and Expression Analysis (LTEA) Assay for Glutamate-cysteine ligase catalytic (GCLC) using HepaRG (AID 2283498)
Method in brief: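 Differentiated HepaRG cells exposed 48 h in serum-free induction medium, eight-point half-log series topping at 100 uM in 0.5% DMSO, duplicates. GCLC mRNA by qRT-PCR normalized to ACTB, GAPDH and POLR2A, fitted bidirectionally versus DMSO.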

[20] = read-out: Glutamate-cysteine ligase regulatory (GCLM), GCLM (gene 2730); assay: LTEA_HepaRG_GCLM: Life Technologies and Expression Analysis (LTEA) Assay for Glutamate-cysteine ligase regulatory (GCLM) using HepaRG (AID 2283500)
Method in brief: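 Cells were plated, cultured 48 h, switched to serum-free induction medium, then dosed in duplicate for 48 h at eight half-log concentrations up to 100 uM. RNA was then profiled by qRT-PCR; gain or loss versus DMSO was fitted.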

Measured: AC50

Chain of Hypoxia-inducible factor 1-alpha (Homo sapiens) (Q16665 whole entry, looked up): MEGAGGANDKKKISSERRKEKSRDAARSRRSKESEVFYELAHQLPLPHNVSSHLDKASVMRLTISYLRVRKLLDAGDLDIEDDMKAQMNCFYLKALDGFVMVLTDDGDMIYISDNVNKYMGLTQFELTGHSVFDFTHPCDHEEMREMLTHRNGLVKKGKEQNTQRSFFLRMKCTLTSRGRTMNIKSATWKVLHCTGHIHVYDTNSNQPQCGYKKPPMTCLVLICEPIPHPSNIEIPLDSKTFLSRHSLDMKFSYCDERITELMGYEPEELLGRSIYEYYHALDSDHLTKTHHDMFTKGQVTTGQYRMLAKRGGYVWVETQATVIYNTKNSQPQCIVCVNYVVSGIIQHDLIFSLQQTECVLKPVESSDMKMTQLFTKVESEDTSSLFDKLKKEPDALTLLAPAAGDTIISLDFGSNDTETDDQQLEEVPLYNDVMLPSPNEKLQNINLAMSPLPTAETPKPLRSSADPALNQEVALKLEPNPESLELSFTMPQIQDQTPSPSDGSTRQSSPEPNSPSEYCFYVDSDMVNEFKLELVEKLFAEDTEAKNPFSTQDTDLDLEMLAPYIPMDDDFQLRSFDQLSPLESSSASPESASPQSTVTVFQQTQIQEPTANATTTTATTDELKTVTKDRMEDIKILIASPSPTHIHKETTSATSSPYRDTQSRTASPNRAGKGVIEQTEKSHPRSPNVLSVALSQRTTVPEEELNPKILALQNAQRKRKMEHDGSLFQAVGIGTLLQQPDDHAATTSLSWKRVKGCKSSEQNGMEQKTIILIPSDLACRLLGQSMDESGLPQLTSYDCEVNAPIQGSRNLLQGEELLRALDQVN
Chain of Cytochrome P450 3A7 (Homo sapiens) (P24462 whole entry, looked up): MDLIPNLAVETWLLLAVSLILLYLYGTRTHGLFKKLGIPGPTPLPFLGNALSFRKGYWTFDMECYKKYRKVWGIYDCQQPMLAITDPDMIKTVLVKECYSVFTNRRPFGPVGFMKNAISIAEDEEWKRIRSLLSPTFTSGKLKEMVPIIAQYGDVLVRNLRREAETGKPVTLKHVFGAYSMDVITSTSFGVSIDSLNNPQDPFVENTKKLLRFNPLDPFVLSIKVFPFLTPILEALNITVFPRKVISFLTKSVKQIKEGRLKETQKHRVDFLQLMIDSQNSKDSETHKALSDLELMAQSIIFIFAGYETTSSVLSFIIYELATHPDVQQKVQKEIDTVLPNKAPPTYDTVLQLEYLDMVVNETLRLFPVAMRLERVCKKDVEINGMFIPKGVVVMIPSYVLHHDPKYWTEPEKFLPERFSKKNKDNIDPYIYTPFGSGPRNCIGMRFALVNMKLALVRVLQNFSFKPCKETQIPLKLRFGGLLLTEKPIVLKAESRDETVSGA

Oc1ccc2c(c1)-c1ccccc1C2
active: [6] 4.87 µM
not listed: [19] | [20]
inactive: all other assays above

CC(=O)c1ccc2c(c1)[C@H](NC(=O)c1ccc(F)cc1)[C@@H](O)C(C)(C)O2
active: [2] 34.2 µM
not listed: [10] | [12] | [19] | [20]
inactive: all other assays above

Clc1nc(Cl)c(Cl)c(Cl)c1Cl
not listed: [4] | [10] | [17]
inactive: all other assays above

CC(C)CCCCCCCOC(=O)CCCCC(=O)OCCCCCCCC(C)C
not listed: [10] | [19] | [20]
inactive: all other assays above

O=C(O)CCN(C1(C(=O)NO)CCCC1)S(=O)(=O)c1ccc(Oc2ccc(F)cc2)cc1
not listed: [4] | [17] | [20]
inactive: all other assays above

O=c1[nH]c2ccc(S(=O)CCN3CCC(Cc4ccc(F)cc4)CC3)cc2o1 (stereo not given)
active: [2] 90.1 µM | [5] 80 µM | [6] 72.5 µM | [7] 87.5 µM | [8] 71.6 µM | [10] 50 µM | [12] 74.7 µM | [16] 89.7 µM | [17] 63 µM
not listed: [4] | [20]
inactive: all other assays above

CCCC(=O)OCC
not listed: [10] | [17] | [19]
inactive: all other assays above
